# Pin1 inhibitor – blocks the human prolyl isomerase Pin1; Q13526; Pin1 FP peptide displacement, HiFluor488, 10 min; Potency, µM (highest dose often 115 µM), inactives show top-dose activity, negative = inhibition, hits mostly inhibitors; actives 0.009% (n = 390,000); AID 504891; active means well fitted inhibition curve with a large enough effect in the polarisation, with a control signal flat, not every such curve was filed as active; inconclusive means small, poorly fitted or top-dose-only effect, or effect the other way, or a change in a side signal; inactive means no such curve, though single readings can be large or run the other way; the % refers to the polarisation; further: on the % scale 0 is the no-effect control and ±100 the full control effect
# TDP1 block – inhibitors of human tyrosyl-DNA phosphodiesterase TDP1. Potency, µM (top dose mostly 130 µM), for the others: at the top dose activity change, negative = inhibition, actives largely listed as inhibitors. recombinant TDP1, AlphaScreen DNA substrate cleavage. AID 485290. actives 0.28% (n = 350,000); further: on the % scale 0 is the no-effect control and ±100 the full control effect; nearly all actives have a fitted effect of over 40% in size
# Target sequence (Q9NUW8 whole entry, looked up): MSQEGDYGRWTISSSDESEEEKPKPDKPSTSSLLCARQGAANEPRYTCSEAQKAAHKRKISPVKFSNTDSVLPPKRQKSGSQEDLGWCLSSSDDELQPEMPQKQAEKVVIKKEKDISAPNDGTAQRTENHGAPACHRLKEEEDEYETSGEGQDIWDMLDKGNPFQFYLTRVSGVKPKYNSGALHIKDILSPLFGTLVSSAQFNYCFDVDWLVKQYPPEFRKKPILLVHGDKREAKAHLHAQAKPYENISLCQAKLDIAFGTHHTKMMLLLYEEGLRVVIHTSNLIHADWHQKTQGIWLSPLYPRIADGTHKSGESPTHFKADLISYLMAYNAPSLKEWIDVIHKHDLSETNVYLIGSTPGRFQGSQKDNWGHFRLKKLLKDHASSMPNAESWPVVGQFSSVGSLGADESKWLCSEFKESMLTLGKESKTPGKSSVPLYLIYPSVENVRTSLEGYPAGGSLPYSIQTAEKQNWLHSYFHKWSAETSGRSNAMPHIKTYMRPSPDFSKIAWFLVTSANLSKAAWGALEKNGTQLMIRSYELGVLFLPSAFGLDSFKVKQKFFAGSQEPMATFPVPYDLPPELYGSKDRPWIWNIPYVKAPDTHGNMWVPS
#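 Recombinant E. coli-expressed Tdp1 (1 nM) preincubated with compound 15 min at RT, then 5'-biotin/3'-phosphotyrosine-FITC DNA substrate (15 nM) added for 5 min. AlphaScreen beads (10 ug/ml) added, 10 min RT; tyrosine-FITC cleavage read as signal loss.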
# ASM inhibitor – blocks human secretory acid sphingomyelinase; Potency, µM (doses to about 57.5 µM), for the others: top-dose activity change, negative = inhibition, most hits filed as inhibitors; placental ASM, HMU-PC fluorogenic substrate, 60 min; P17405; actives 0.006% (n = 340,000); AID 504937
#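 Human placenta-derived ASM preincubated with compound 10 min at room temperature, then reacted with 9 uM (final) fluorogenic HMU-PC substrate for 60 min at 37 C. Stop solution raises pH to 10; fluorescence read at Ex 386/Em 447 nm.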
# VDR inhibitor – blocks the human vitamin D receptor; Potency, µM, inactives show max response, negative = inhibition, most hits filed as inhibitors; AID 504847; actives 0.93% (n = 400,000); VDR-SRC2-3 peptide fluorescence polarization, 2 h; further: on the % scale 0 is the no-effect control and ±100 the full control effect
#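 Signal is fluorescence polarization, reporting how far test compounds block the interaction of VDR with the SRC2-3 coregulator peptide after a 2 h room-temperature incubation.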
# PLK1 PBD inh – blocks phosphopeptide binding to human PLK1 polo-box domain; P53350; Plk1 PBD binding of FITC phosphopeptide, fluorescence polarization; Potency, µM, inactives show max response, negative = inhibition, usual class: inhibitors; actives 2.8% (n = 360,000); AID 720504; further: series mostly up to about 57 µM; on the % scale 0 is the no-effect control and ±100 the full control effect; nearly all actives have a fitted effect of over 65% in size
# Tb PFK block – inhibitors of T. brucei phosphofructokinase | O15648 | T. brucei PFK, ADP-Glo luminescence | Potency, µM (highest dose often 57.5 µM), without a hit: top-dose activity, negative = inhibition, most hits filed as inhibitors | actives 0.17% (n = 330,000) | AID 485367;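 further: 0% = uninhibited 1x PFK enzyme wells and -100% = no-enzyme wells; nearly all actives have a fitted effect of over 60% in size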
#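 Activity is normalized to no-enzyme wells (full inhibition) and 1.25 nM enzyme wells (no inhibition). Reaction: 0.5 mM F6P, 0.1 mM ATP, 45 min RT, ADP-Glo luminescence; concentration-response curves fitted and classed by quality.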
# The depositor's hits bear a star; i = inactive; ? = inconclusive; / = not tested or not shown; [ ] = dose if it differs, or a comment. Hits are enriched below; roughly 3.1% of the tested compounds scored in any of these assays. Unless noted, the call rests on the fitted dose curve; in most records, active means well fitted curve in the direction sought with a large enough effect; inconclusive means small, poorly fitted or top-dose-only effect, or another doubt; inactive means no such curve, though single readings can be large; an effect the other way counts as inactive or inconclusive. Potency means the concentration at half of the fitted maximal effect.
SMILES,Pin1 inhibitor,TDP1 block,ASM inhibitor,VDR inhibitor,PLK1 PBD inh,Tb PFK block
CCc1ccc(S(=O)(=O)c2cnc3ccc(OC)cc3c2N2CCCC(C)C2)cc1 (stereo unspecified),22%,0%,/,-15%,/,/
COc1ccc(NC(=O)c2cc3ccccc3cc2O)cc1,0%,/,-5%,45µM*,30µM*,-5%
N#CCCN(C(=S)NC(=O)c1ccco1)c1ccccc1F,-5%,5%,1%,-10%,30µM*,-6%
C/C(=N\NC(=S)Nc1c(C)cccc1C)c1ccc(OC(F)F)cc1,0%,3%,0%,?,-6%,3%
Cc1cccc(CC(=O)NCC(=O)NCc2cc(=O)n(C)c(=O)n2C)c1,-2%,0%,4%,?,3µM*,-2%
COc1ccc(C)cc1NC(=O)CN1CCN(c2ccccn2)CC1,1%,/,-4%,?,27µM*,-1%
COc1ccccc1-n1ccnc1SCC(=O)NCC1CCCO1 (stereo unspecified),1%,7%,-2%,13%,2%,4%
O=C1c2ccccc2C(=O)N1c1cc(=O)c2ccccc2[nH]1,-4%,2%,/,/,/,/
c1ccc(-c2[nH]ncc2-c2ccnc3ccccc23)nc1,/,14%,/,-6%,/,/
C=CCOc1ccc(C=NNc2ccc(S(=O)(=O)Nc3ccccc3C(=O)O)cc2[N+](=O)[O-])cc1OC,/,-16%,?,?,?,?
Cc1cn2c(=O)cc(COC(=O)c3cccc(NC(=O)COc4ccccc4Cl)c3)nc2s1,6%,4%,/,3%,/,/
O=Cc1cn(CC(=O)N2CCCc3ccccc32)c2ccccc12,0%,2%,0%,-13%,2.7µM*,-3%
Cc1cc(OC(=O)c2ccco2)c(Sc2ccccc2[N+](=O)[O-])c(=O)o1,0%,0%,2%,?,5.3µM*,-2%
CCOC(=O)CC1=NN(c2ccccc2)C(=O)/C1=C\c1ccc(OC)cc1OC,-18%,12%,-9%,50µM*,2.7µM*,0%
CCn1c2ccccc2c2nnc(N3CCN(c4ccc(OC)cc4)CC3)nc21,-2%,-1%,/,5%,/,/
c1ccc2sc(N3CCOCC3)nc2c1,-1%,3%,-4%,0%,-10%,1%
O=C(/C=C/c1ccco1)c1cccc([N+](=O)[O-])c1,?,/,-2%,71µM*,-20%,/
Cc1ccc(-c2csc3ncn(CC(=O)N4CCOCC4)c(=O)c23)cc1C,1%,-2%,-1%,-1%,30µM*,2%
COc1ccc(Cc2c(C)nn(-c3nc(C)c(C(=O)Nc4cccc(C(C)=O)c4)s3)c2C)cc1,?,1%,/,5%,/,/
Cc1nc2nc(-c3cccs3)cn2nc1C,?,4%,i,28%,30µM*,-8%
CCC1CCCCN1C(=O)N[C@@H](CCSC)C(=O)OC (stereo partly specified),-5%,0%,2%,-13%,1%,1%
O=C(Nc1ccc(Nc2ccccc2)cc1)c1ccccc1F,?,/,-3%,15%,-10%,3%
c1csc(CNc2nc(-c3ccoc3)nc3ccccc23)c1,/,/,/,22µM*,/,/
Cc1cc(C)n(-c2nc(C)c(C)c(=O)n2CC(=O)Nc2ccc(Cl)c(Cl)c2)n1,0%,-3%,/,17%,/,/
COc1ccc(CCC(=O)c2c(O)cc(O[C@@H]3O[C@H](CO)[C@@H](O)[C@H](O)[C@H]3O[C@@H]3O[C@@H](C)[C@H](O)[C@@H](O)[C@H]3O)cc2O)cc1O,/,2%,/,/,/,/
SMILES,Pin1 inhibitor,TDP1 block,ASM inhibitor,VDR inhibitor,PLK1 PBD inh,Tb PFK block
Cc1ccc(/C=N/NC(=O)c2nnn(-c3nonc3N)c2CNc2ccccc2)cc1,-2%,1%,-2%,?,19µM*,-6%
C=CCNc1nnc(-c2cccc3ccccc23)o1,3%,?,/,/,/,/
CC(=O)N1CCOc2ccc(S(=O)(=O)Nc3cccc(C)n3)cc21,1%,2%,0%,-19%,42µM*,-2%
COc1ccc([C@@H]2CC(=O)c3c(O)cc(O[C@@H]4O[C@H](CO)[C@@H](O)[C@H](O)[C@H]4OC4O[C@@H](C)[C@H](O)[C@@H](O)[C@H]4O)cc3O2)cc1O (stereo partly specified),/,7%,/,20%,/,/
O=C(Nc1nnc(COc2ccc(Cl)cc2)s1)C1CCCO1 (stereo unspecified),-2%,5%,-3%,-9%,6µM*,-3%
COc1cc(/C=C2\CCCc3c2nc2ccccc2c3C(=O)O)cc(OC)c1O,-17%,-14%,-4%,-24%,27µM*,?
COc1cc(OC)c(NC(=O)c2cc(C(C)=O)n3ccccc23)cc1Cl,0%,3%,/,13%,/,/
ON=C1c2cc(OCCN3CCCCC3)ccc2-c2ccc(OCCN3CCCCC3)cc21,1%,-9%,-1%,?,19µM*,1%
O=C(O)CCc1ccc(-c2ccccc2)o1,-2%,8%,4%,20µM*,?,8%
Cc1ccc2nc(NC(=O)C3CCCN(S(=O)(=O)c4cnc[nH]4)C3)sc2c1 (stereo unspecified),-25%,-3%,-3%,-9%,-25%,4%
CCCCNC(=O)C(CC)n1c(SCc2cccc(F)c2)nc2ccncc21 (stereo unspecified),6%,1%,/,-17%,/,/
CCCCCCCc1ccc(-c2ccc(O)cc2)nc1,?,-2%,-18%,0%,24µM*,0%
COc1cc(NC(=O)CCc2nc3cccnc3n2Cc2cccs2)cc(OC)c1OC,?,4%,/,-19%,/,/
